# Myeloid diff MLP: promotes myeloid progenitor differentiation. ER-HoxA9 myeloid progenitors, lysozyme-GFP differentiation, flow cytometry. calls only at 10 µM. 360,000 tested, 1% active. AID 624256;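 active = normalized GFP-positive differentiation at or above the plate's own cutoff, the solvent-only control mean plus 3 SD; inconclusive = no clear call, values can overlap the other calls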;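 note: cells exposed to compound for four days before flow analysis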
# Exocytosis inh: blocks lytic granule exocytosis | TALL-104 LAMP-1 surface exposure, flow cytometry; cells stimulated with thapsigargin and PMA | inhibition, % at 10 µM | 360,000 tested, 0.66% active;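 active = inhibition above about 55%, limit read from the data; inconclusive = no clear call, values can overlap the other calls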
# ABCB6 inh 2: blocks the human ABCB6 transporter; Q9NP58; K562-ABCB6 porphyrin accumulation, flow cytometry, 1 h; hits give low values; fluorescence ratio to DMSO, % at 10 µM; 360,000 tested, 0.19% active;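 active = fluorescence ratio to DMSO below 75%, the collection mean minus 3 SD; inconclusive = too few cells collected in the well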;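 note: signal is porphyrin accumulated inside mitochondria; 100% equals median channel fluorescence of DMSO control wells; lower ratio means ABCB6 inhibition with less porphyrin fluorescence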
# Target sequence (Q9NP58 whole entry, looked up): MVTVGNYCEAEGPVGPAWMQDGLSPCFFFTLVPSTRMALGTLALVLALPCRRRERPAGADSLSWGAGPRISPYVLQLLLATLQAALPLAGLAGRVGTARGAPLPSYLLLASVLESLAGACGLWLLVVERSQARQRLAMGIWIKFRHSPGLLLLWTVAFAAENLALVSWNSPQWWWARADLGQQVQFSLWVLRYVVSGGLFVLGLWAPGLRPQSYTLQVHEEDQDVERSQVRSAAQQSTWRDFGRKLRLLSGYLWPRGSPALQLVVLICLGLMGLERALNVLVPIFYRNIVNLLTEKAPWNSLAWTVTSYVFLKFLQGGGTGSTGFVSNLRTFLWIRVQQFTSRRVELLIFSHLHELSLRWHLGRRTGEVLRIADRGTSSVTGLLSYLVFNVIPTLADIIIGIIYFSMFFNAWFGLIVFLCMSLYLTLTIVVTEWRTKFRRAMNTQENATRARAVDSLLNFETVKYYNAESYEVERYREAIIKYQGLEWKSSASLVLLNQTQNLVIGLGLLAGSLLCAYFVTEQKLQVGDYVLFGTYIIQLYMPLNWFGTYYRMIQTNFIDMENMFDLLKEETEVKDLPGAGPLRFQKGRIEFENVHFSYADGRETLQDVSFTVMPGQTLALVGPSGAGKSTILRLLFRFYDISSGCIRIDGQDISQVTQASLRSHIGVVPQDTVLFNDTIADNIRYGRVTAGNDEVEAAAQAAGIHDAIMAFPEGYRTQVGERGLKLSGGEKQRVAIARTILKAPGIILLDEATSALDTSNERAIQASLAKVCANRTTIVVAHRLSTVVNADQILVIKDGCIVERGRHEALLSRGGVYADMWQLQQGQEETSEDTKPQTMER
# ABCB6 blocker 1: human ABCB6 transporter inhibition | ratio response (% of DMSO), % at 10 µM | K562-ABCB6 porphyrin accumulation, flow cytometry, 1 h; hits give low values | shares compounds with ABCB6 inh 2 | 700 tested, under 10 active;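 active = repeat-averaged ratio response below 75% of DMSO, the collection mean minus 3 SD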;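 note: median porphyrin fluorescence at 575 nm with 488 nm excitation from mitochondria; lower ratio means less porphyrin signal so ABCB6 inhibition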
# K562 vector FC: activity in empty-vector K562 counter-screen for ABCB6 inhibitors. 25 tested, under 10 active. K562 empty-vector cells, flow cytometry fluorescence, 1 h. percent response (fluorescence), % at 100 µM. AID 624484. shares compounds with ABCB6 inh 2;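 active = compounds whose half-maximal effective concentration is below 100 µM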
# * hit, by the source's call; i = inactive; ? = inconclusive; / = no result shown; + = active, no number. In the library only some 1.8% were active in any assay of this set; here they are far more common.
SMILES,Myeloid diff MLP,Exocytosis inh,ABCB6 inh 2,others
CCOC(=O)c1ccc(N=c2ssnc2Cl)cc1,i,26.5,102.0,
CC1CCN(S(=O)(=O)c2ccc(NC(=O)CN3CCN(c4ccccc4)CC3)cc2)CC1,i,-2.9,73.0*,ABCB6 blocker 1=102.0
O=C1NC(=O)C(Cc2c[nH]c3ccccc23)N1 (centres undefined),i,-6.5,100.0,
COc1ccc(NC(=O)c2nc(S(=O)(=O)Cc3cccc(C)c3)ncc2Cl)c(OC)c1,?,24.2,151.0,K562 vector FC=271.4
CC1CCN(c2ccc3nnc(CCC(=O)Nc4cccc(F)c4)n3n2)CC1,i,-3.1,98.0,
Cc1ccc(NC(=O)COC(=O)Cn2nc(C)c([N+](=O)[O-])c2C)c([N+](=O)[O-])c1,i,1.7,103.0,
CCC(=O)Nc1cc(-c2nn(C)c(=O)c3ccccc23)ccc1OC,i,-1.5,97.0,
Oc1ccc(C=Nc2ccc(N3CCOCC3)cc2)c(O)c1,i,-2.8,91.0,
COc1cc2c(c(OC)c1OC)-c1c(cc(OC)c(OC)c1OC)C[C@H](C)[C@H](C)C2,i,-4.4,74.0*,ABCB6 blocker 1=99.0
Cc1cc(=O)oc2cc(OCC(=O)N3CCC(C(N)=O)CC3)ccc12,i,-0.2,102.0,
Cc1cccc(CS(=O)(=O)c2ncc(Cl)c(C(=O)Nc3c(C)cccc3C)n2)c1,i,54.7,100.0,ABCB6 blocker 1=94.0
CC(Sc1nc2ccccc2c(=O)n1CC1CCCO1)C(=O)N(C)Cc1ccccc1 (centres undefined),i,-5.6,98.0,
Cc1nc(NS(=O)(=O)c2ccccc2)sc1C(=O)N/N=C/c1ccccc1,i,-4.1,98.0,
Cc1cc(Cl)c(OCCCn2cncn2)c(Br)c1,i,-1.6,87.0,
CCCc1nnc(NC(=O)c2nc(S(=O)(=O)Cc3cccc(C)c3)ncc2Cl)s1,i,27.5,101.0,K562 vector FC=250.0
CCCCN1C(=O)C(=O)N(c2ccccc2)C1=S,i,5.9,99.0,
FC(F)c1nnc2ccc(Cl)nn12,i,0.4,94.0,
CCC1CCCCN1CCCNC(=O)c1ccc2c(c1)c(C)c(C)n2C (centres undefined),i,1.0,99.0,
N#Cc1ccccc1Cn1cc(/C=N/Nc2ccc([N+](=O)[O-])cn2)c2ccccc21,+,-0.2,468.0,
O=C1NC(=O)C2(CCc3ccccc32)N1 (centres undefined),i,-3.3,94.0,
Cc1ccccc1CS(=O)(=O)c1ncc(Cl)c(C(=O)Nc2ccc(F)cc2)n1,?,43.6,36.0*,K562 vector FC=299.1
Cc1ccc(NC(=O)c2nc(S(=O)(=O)Cc3ccccc3)ncc2Cl)cc1,?,32.7,35.0*,ABCB6 blocker 1=85.0
COc1ccc(C=NNC(=O)c2cc(C)oc2C)cc1O,i,18.2,101.0,
CCN1C(=O)N[C@@H](c2ccccc2)[C@@H](C(=O)OC)[C@H]1C,i,-11.0,94.0,
CCOC(=O)c1ccc(S(=O)(=O)N2CCC(C(=O)OCC)CC2)cc1,i,-1.9,60.0*,ABCB6 blocker 1=103.0
SMILES,Myeloid diff MLP,Exocytosis inh,ABCB6 inh 2,others
O=C(O)c1ccc(C(=O)c2cc([N+](=O)[O-])cc([N+](=O)[O-])c2)cc1,i,5.2,101.0,
COc1cccc(CNc2ccc(S(N)(=O)=O)cc2)c1OCc1ccccc1F,i,-0.4,96.0,
COc1ccc(OC)c(NC(=O)c2nc(S(=O)(=O)Cc3ccccc3)ncc2Cl)c1,?,34.9,83.0,K562 vector FC=594.0
O=C(NC1CCCc2ccccc21)c1n[nH]c(=O)c2ccccc12 (centres undefined),+,-1.9,97.0,
CCCCCNC(=O)C(C1CC1)n1c(=O)c(-c2ccccc2)nc2ccccc21 (centres undefined),i,2.3,/,
Cn1c(N)c(C(=O)COC(=O)CNC(=O)c2ccccc2)c(=O)n(C)c1=O,i,1.1,104.0,
CCOC(=O)c1c(NC(=O)C(C)OC(=O)C2=COCCO2)sc2c1CCCC2 (centres undefined),i,0.8,96.0,
Cc1onc(-c2ccccc2)c1C(=O)NCCCc1ccccc1,i,2.8,97.0,
Cc1cccc(NC(=O)CCCNC(=O)c2ccc(Cl)cc2)n1,i,-3.2,99.0,
CCOC(=O)c1c(NC(=O)CCN2C(=O)c3ccccc3C2=O)sc(C(=O)OC(C)C)c1C,i,0.3,70.0*,ABCB6 blocker 1=99.0
COc1ccccc1NC(=O)COC(=O)CC(C)(C)CC1=NS(=O)(=O)c2ccccc2N1,i,-0.5,98.0,
C=CC[C@H](CC(=O)N(CCO)Cc1ccccc1)C(=O)N[C@@H](C)COC(=O)[C@H](CC=C)CC(=O)OC(C)(C)C,i,0.6,91.0,
CCN(CC(=O)Nc1cccc(OC)c1)C(=O)c1ccc(C)s1,i,4.0,99.0,
CCc1ccc(OC(=O)c2cccnc2)cc1,i,-2.6,91.0,
CC1=NN(C(=S)Nc2ccccc2)C(c2ccccc2)C1 (centres undefined),i,0.1,99.0,
Cc1nn(C(C)(C)C)c(OC(=O)c2cccs2)c1S(=O)(=O)c1ccccc1,i,3.9,74.0*,ABCB6 blocker 1=101.0
O=C(NCCc1ccccc1)/C(=C\c1ccc([N+](=O)[O-])cc1)NC(=O)c1ccc(Br)cc1,i,-4.0,97.0,
Cc1ccc(C(=O)NCc2ccc3c(c2)OCO3)o1,i,4.1,99.0,
Cc1c(C)n2c(SCC(=O)N3CCN(c4ccccc4)CC3)nnc2[nH]c1=O,i,-2.5,98.0,
CC(=O)c1cccc(-c2ccnc3c2CC(C(=O)Nc2cccc(N(C)C)c2)O3)c1 (centres undefined),i,1.7,92.0,ABCB6 blocker 1=99.0
O=C1C=C(c2ccc(Oc3ccccc3)cc2)C[C@@H](c2ccc3c(c2)OCO3)C1,i,6.5,101.0,
CCOc1ccc(C(=O)CCC(=O)NNC(=O)c2ccncc2)cc1,i,10.9,95.0,
CC1CC(C)CN(C(=O)CN2C(=O)NC3(CCCCCC3)C2=O)C1 (centres undefined),i,1.9,102.0,
O=C(O)c1ccc(N2C(=O)CC(SC(=Nc3ccccc3)Nc3ccccc3)C2=O)cc1 (centres undefined),i,2.5,96.0,
Cc1ccccc1Cc1c(C)nc2c(C(=O)NCc3ccco3)cnn2c1C,i,13.4,70.0*,ABCB6 blocker 1=99.0
CC1(C(=O)NS(=O)(=O)c2ccc3c(c2)CCO3)CCN1C(=O)C1(c2ccc(Cl)cc2)CCC1 (centres undefined),i,4.8,87.0,ABCB6 blocker 1=96.0
CC1(C(=O)NS(=O)(=O)c2ccc(C#N)cc2)CCN1C(=O)C1(c2ccc(Cl)cc2)CC1 (centres undefined),i,1.4,101.0,ABCB6 blocker 1=100.0
Fc1ccc(CNc2ncnc3cc(Cl)ccc23)cc1,i,2.1,9.0*,ABCB6 blocker 1=100.0
Clc1ccccc1-c1nnc2sc(C3COc4ccccc4O3)nn12 (centres undefined),i,3.9,44.0*,ABCB6 blocker 1=100.0

# High-throughput results from PubChem BioAssay.
